# About 83,000 compounds went through this panel and 20% of them were active in at least one assay; those are over-represented in the sample as a whole.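 Single-concentration screen, 48 h exposure, 96-well plates. Endpoint: percent growth. Below 10 = active.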 Unmarked numbers belong to inactive results. Activity calls are given as the source filed them.
# System: MDA-MB-468 breast
# Assay: NCI-60 one-dose screen, 48 h (100 = growth as untreated, 0 = no growth, -100 = all killed)
# Settings: 10 µM unless noted
row,Compound,growth
1,CCCN1C(=O)N(CCC)C2C1NC(=S)N2/N=C/C=C/c1ccccc1OC (centres undefined),1.14% (active)
2,COc1ccc(/C=C/C(c2cc(OC)c(OC)c(OC)c2)n2cncn2)cc1O (centres undefined),8.27% (active)
3,C=CCc1nc2ccccc2s1,-14.5% (active)
4,O=C(Nc1nc(-c2ccccc2Cl)cs1)c1cc(-c2ccc(Cl)cc2)nc2ccc(Cl)cc12,89.4%
5,Cc1ccc(Nc2oc(-c3ccccc3)nc2[P+](c2ccccc2)(c2ccccc2)c2ccccc2)cc1,-77.1% (active)
6,COc1ccc(-c2cc(-c3nnc(SCC(=O)Nc4ccc(C(C)=O)cc4)n3-c3ccccc3)c3ccccc3n2)cc1OC,111%
7,C=C1C(=O)O[C@H]2[C@H]1CC/C(C(=O)NCCCCCNC(=O)/C1=C/CC[C@@]3(C)O[C@H]3[C@H]3OC(=O)C(=C)[C@@H]3CC1)=C\CC[C@@]1(C)O[C@@H]21,94.9%
8,O=C1Nc2ccc(F)cc2/C1=N/c1nnc(Sc2ccccc2)s1,-0.912% (active)
9,CC1(C)CC[C@]2(C(=O)Nc3ccccn3)CC[C@]3(C)C(=CC[C@@H]4[C@@]5(C)C/C(=C/c6cccnc6)C(=O)C(C)(C)[C@@H]5CC[C@]43C)[C@H]2C1,17.2%
10,CCn1cnc(C[C@H](NC(=O)[C@H](CCCCNC(=O)Nc2cc(C(F)(F)F)cc(C(F)(F)F)c2)NC(=O)Nc2cc(C(F)(F)F)cc(C(F)(F)F)c2)C(=O)OC)c1,-21% [100 µM] (active)
11,COc1ccc(C2CC(c3ccc(Nc4ccnc5cc(Cl)ccc45)cc3)=NN2C(C)=O)cc1 (centres undefined),65.3%
12,CCOc1c(C#N)c(Nc2ccc(S(N)(=O)=O)cc2)c(C#N)c2nnc(C)n12,105%
13,CC(C)Sc1nc(Nc2ccc(S(N)(=O)=O)cc2)c(C#N)c(-c2ccc(F)cc2)n1,92.7%
14,CC(C)C1CCC(C)C(O)C1 (centres undefined),98.5%
15,CC(=O)c1nc2ccccc2n1CCN1CCN(C)CC1,-20.2% (active)
16,NCCOCCOc1ccccc1,118%
17,CCn1cc(C(=O)NN=C2CCCC2)c(=O)c2ccc(C)nc21,91.8%
18,CCC(C#N)(CC)c1ccccc1,105%
19,CN1CCC(c2ccccc2)(c2ccccc2)C(=O)C1,-11.8% (active)
20,C=C1C(=O)O[C@H]2[C@H]1CC/C(Cn1cc(-c3ccsc3)nn1)=C\CC[C@@]1(C)O[C@@H]21,-56.8% (active)

row,Compound,growth
1,CC(=O)/C(=C\c1c(-c2ccccc2)[nH]c2ccccc12)S(=O)(=O)c1ccccc1,6.12% (active)
2,CC1OC(O[C@H]2/C=C/C=C/C=C/C=C/C=C/C=C/C=C/[C@H](C)[C@@H](O)[C@@H](C)[C@H](C)OC(=O)CC(O)CC(O)CCC(O)C(O)CC(O)C[C@]3(O)C[C@H](O)C(C(=O)O)C(C2)O3)C(O)[C@H](N)C1O (some centres undefined),83.3%
3,O=C1NC(=O)c2cc([N+](=O)[O-])ccc21,96.1%
4,CCN(C(=O)c1ccc2c3c(cccc13)C=C2)c1ccccc1,84.3%
5,Oc1ccc(Cc2ccccc2)c2cccnc12,-21.1% (active)
6,COc1cc(-c2n/c(=C\c3c(O)[nH]c4ccc(Cl)cc34)cc3c2=Nc2ccccc2-3)ccc1F,-7.14% (active)
7,O=C(Nc1ccc(-n2cc(-c3ccncc3)c(-c3ccc(O)c(Cl)c3)n2)cc1)Nc1ccc(Cl)c(C(F)(F)F)c1,-6.63% (active)
8,CC1(C)CC(=O)c2c(nc3ccc(Cl)cc3c2-c2ccccc2)C1,92%
9,CCCCOC(=O)c1ccccc1O,95.7%
10,C#Cc1cc(C(=O)Nc2ccc(CNCCN3CCOCC3)c(C(F)(F)F)c2)ccc1C,82.8%
11,O=C1C(SCc2ccccc2)=C(Cl)CN1c1ccc(Cl)cc1,16.3%
12,Cc1ccc(Nc2ccc(O)c3c2C(=O)c2c(O)ccc(Nc4ccc(C)cc4)c2C3=O)cc1,95.8%
13,CN[C@@H]1C(OC2[C@H](O[C@H]3[C@H](O)[C@@H](O)[C@H](N=C(N)N)[C@@H](O)[C@@H]3N=C(N)N)OC(C)[C@]2(O)CO)OC(CO)C(O)C1O (some centres undefined),108%
14,CC1=C2[C@@H](CC1)[C@]1(C)O[C@@](C3CCNCC3)(C[C@H]1OC(=O)CO)[C@H]2OC(=O)/C=C/c1ccccc1,75.3%
15,CC1(C)CC(=O)c2c(ccc(C(=O)C[C@@H](N)CO)c2N)O1,5.3% (active)
16,COc1ccc2nc3cc(Cl)ccc3c(NCCNCC(C)O)c2c1 (centres undefined),38.6%
17,CN(/C(N)=N/N=C/c1c2ccccc2cc2ccccc12)C1CCCCC1,4.88% (active)
18,COc1ccc(-n2nc(C)c3c(Oc4ccc(NC(=O)Nc5c(Cl)cccc5Cl)cc4)ncnc32)cc1,107%
19,COc1cc2ncnc(Nc3ccc(S(=O)(=O)Nc4cc(C)on4)cc3)c2cc1OCCCN1CCN(c2ccc([N+](=O)[O-])cc2)CC1,115%
